Here are results for one sequence from paper PMC7862700, “An all-to-all approach to the identification of sequence-specific readers for epigenetic DNA modifications on cytosine”.

Common to all, as to assay: DAPPL (digital affinity profiling via proximity ligation, sequencing); 10 mM Tris-HCl pH 7.5, 50 mM NaCl, 1 mM DTT, 4% glycerol, room temperature, 30 min; GST-TFs on glutathione beads, 16-mer random dsDNA library, 0.1% formaldehyde crosslink after washing; high values mean tight binding
One test addresses T1, FLI1 (Homo sapiens, UniProt Q01543 1-452).
T1 sequence: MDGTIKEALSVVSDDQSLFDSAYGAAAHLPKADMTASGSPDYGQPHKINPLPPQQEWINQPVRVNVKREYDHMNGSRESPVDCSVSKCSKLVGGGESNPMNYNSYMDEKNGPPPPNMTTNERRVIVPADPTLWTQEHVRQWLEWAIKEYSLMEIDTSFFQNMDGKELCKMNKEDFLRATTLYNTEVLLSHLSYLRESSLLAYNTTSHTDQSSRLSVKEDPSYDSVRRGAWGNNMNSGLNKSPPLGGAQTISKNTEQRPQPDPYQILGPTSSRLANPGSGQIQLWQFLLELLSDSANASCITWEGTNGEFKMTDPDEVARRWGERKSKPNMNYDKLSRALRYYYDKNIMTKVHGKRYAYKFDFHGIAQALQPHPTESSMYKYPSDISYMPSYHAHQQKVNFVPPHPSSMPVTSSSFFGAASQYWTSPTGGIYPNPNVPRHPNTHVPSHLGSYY
The following applies: protein: recombinant; tags: N-terminal GST; dsDNA, one strand shown. A digest of the protocol:
(§1)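 Pools of DNA-barcoded human transcription factors, expressed in yeast as GST fusions on glutathione beads and combined with a tag-only sample, were incubated with 200 nmole of a 16-mer random double-stranded DNA library. Incubation took 30 min at room temperature in Tris/NaCl/DTT/glycerol buffer and was followed by washing, 0.1% formaldehyde crosslinking, proximity ligation (BsaI/T4 ligase, 1 h, 37 °C), PCR amplification and sequencing on an Illumina NextSeq500. Binding signal is the ratio of a hexamer's read frequency for a factor to its frequency for the tag-only sample.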

Another test addresses T2, ELK1 (Homo sapiens, UniProt P19419 1-428).
T2 sequence: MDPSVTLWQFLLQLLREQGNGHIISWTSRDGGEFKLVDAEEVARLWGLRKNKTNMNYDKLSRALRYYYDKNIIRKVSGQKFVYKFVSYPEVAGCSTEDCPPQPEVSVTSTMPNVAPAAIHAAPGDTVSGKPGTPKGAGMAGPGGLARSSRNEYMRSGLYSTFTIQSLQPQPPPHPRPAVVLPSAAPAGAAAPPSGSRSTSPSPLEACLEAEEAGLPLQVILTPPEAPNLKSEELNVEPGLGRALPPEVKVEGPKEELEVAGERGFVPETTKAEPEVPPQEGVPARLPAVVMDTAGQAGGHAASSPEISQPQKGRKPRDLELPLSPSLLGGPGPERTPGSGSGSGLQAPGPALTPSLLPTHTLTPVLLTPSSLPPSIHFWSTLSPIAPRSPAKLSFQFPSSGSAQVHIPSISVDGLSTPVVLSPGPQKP
To be noted: protein: recombinant; tags: N-terminal GST; dsDNA, one strand shown. The gist of the method: as §1

The target in a further test is T3, GABPA (Homo sapiens, UniProt Q06546 1-454).
T3 sequence: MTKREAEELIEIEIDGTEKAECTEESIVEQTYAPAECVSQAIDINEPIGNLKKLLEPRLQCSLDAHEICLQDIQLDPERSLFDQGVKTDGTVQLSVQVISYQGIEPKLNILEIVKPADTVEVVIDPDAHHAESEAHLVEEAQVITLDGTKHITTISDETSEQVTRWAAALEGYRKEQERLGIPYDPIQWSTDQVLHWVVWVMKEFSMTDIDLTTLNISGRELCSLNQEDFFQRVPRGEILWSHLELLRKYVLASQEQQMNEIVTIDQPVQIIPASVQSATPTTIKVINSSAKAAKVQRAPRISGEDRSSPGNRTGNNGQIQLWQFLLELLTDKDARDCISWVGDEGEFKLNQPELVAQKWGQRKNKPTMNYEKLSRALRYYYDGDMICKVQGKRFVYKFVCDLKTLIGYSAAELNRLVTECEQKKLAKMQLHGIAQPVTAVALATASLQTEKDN
To be noted: protein: recombinant; tags: N-terminal GST; dsDNA, one strand shown. A digest of the protocol:
as §1

Another test addresses T4, ERG (Homo sapiens, UniProt P11308 1-479).
T4 sequence: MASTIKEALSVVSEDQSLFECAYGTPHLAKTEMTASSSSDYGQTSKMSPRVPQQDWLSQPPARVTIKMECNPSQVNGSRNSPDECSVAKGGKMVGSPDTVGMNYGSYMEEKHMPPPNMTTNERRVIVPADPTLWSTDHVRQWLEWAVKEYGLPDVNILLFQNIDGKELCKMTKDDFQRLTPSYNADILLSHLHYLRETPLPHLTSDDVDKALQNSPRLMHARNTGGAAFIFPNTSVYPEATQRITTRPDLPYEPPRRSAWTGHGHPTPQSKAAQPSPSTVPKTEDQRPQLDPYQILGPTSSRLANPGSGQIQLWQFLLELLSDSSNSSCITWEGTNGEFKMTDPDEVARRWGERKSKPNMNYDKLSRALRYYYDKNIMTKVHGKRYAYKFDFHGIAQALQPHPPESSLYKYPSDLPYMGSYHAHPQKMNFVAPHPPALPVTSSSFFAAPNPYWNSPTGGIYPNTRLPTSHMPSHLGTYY
The following applies: protein: recombinant; tags: N-terminal GST; dsDNA, one strand shown. The gist of the method: as §1

A further test addresses ELF1 (Homo sapiens, UniProt P32519 1-619). To be noted: protein: recombinant; tags: N-terminal GST; dsDNA, one strand shown. The gist of the method:
as §1

For another test, the target named is T5, EHF (Homo sapiens, UniProt Q9NZC4 1-300).
T5 sequence: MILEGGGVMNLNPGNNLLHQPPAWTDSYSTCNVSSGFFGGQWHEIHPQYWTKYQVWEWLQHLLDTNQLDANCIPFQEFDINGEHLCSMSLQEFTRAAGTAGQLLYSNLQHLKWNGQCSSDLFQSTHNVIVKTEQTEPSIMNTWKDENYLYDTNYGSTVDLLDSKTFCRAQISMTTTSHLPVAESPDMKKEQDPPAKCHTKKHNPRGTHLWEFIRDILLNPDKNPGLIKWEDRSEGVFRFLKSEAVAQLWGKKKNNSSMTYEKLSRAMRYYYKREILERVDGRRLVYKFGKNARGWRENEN
To be noted: protein: recombinant; tags: N-terminal GST; dsDNA, one strand shown. A digest of the protocol: as §1

For a further test, the target named is SPI1 (Homo sapiens, UniProt P17947 1-270). The following applies: protein: recombinant; tags: N-terminal GST; dsDNA, one strand shown. A digest of the protocol: as §1
The next test deals with SPIB (Homo sapiens, UniProt Q01892 1-262). The following applies: protein: recombinant; tags: N-terminal GST; dsDNA, one strand shown. A digest of the protocol:
as §1

The target in a further test is T6, ELK3 (Homo sapiens, UniProt P41970 1-407).
T6 sequence: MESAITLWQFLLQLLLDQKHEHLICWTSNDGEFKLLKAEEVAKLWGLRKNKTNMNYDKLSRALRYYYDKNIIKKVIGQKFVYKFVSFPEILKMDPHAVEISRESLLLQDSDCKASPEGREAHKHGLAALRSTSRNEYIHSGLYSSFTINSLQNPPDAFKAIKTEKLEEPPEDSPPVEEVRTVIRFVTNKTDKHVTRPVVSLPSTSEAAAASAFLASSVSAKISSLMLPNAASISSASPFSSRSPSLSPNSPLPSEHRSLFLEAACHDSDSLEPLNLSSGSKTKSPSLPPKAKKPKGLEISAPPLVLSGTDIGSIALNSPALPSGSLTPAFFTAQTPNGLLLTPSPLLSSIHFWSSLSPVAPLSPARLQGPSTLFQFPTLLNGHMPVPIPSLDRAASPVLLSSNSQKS
The following applies: protein: recombinant; tags: N-terminal GST; dsDNA, one strand shown. The gist of the method:
as §1

For the next test, the target named is T7, FEV (Homo sapiens, UniProt Q99581 1-238).
T7 sequence: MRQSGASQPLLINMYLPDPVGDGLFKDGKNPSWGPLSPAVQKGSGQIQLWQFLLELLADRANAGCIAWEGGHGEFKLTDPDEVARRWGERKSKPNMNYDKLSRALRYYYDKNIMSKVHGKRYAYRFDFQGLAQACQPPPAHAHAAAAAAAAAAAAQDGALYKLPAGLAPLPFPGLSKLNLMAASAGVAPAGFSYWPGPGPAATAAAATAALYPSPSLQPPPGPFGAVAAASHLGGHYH
To be noted: protein: recombinant; tags: N-terminal GST; dsDNA, one strand shown. The gist of the method: as §1

Another test concerns the target ETV5 (Homo sapiens, UniProt P41161 1-510). To be noted: protein: recombinant; tags: N-terminal GST; dsDNA, one strand shown. A digest of the protocol:
as §1

A further test has as its target HSF1 (Homo sapiens, UniProt Q00613 1-529). To be noted: protein: recombinant; tags: N-terminal GST; chain copies: 3; dsDNA, one strand shown. The gist of the method: as §1
A further test concerns the target T8, SPIC (Homo sapiens, UniProt Q8N5J4 1-248).
T8 sequence: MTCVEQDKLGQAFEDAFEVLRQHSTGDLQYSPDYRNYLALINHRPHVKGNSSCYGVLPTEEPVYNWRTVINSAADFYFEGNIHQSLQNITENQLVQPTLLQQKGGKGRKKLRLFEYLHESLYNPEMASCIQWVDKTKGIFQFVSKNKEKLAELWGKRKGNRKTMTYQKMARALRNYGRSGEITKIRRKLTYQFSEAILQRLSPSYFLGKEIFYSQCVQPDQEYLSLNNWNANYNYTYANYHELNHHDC
To be noted: protein: recombinant; tags: N-terminal GST; dsDNA, one strand shown. A digest of the protocol:
as §1

Another test has as its target ELF4 (Homo sapiens, UniProt Q99607 1-663). To be noted: protein: recombinant; tags: N-terminal GST; dsDNA, one strand shown. The gist of the method: as §1
The next test addresses T9, ELK4 (Homo sapiens, UniProt P28324-2 1-405).
T9 sequence: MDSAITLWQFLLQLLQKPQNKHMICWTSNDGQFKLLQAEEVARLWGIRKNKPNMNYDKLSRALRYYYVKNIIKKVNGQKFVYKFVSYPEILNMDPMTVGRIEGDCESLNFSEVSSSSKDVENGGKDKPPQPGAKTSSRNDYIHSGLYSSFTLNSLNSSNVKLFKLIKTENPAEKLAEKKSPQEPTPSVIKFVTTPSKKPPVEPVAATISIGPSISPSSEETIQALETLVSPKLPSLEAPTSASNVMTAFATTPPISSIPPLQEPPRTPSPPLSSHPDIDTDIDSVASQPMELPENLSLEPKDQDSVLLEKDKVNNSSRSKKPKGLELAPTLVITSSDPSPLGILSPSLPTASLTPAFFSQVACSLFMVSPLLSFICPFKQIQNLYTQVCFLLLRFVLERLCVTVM
The following applies: protein: recombinant; tags: N-terminal GST; dsDNA, one strand shown. The gist of the method: as §1

The next test deals with T10, ETV2 (Homo sapiens, UniProt O00321 1-342).
T10 sequence: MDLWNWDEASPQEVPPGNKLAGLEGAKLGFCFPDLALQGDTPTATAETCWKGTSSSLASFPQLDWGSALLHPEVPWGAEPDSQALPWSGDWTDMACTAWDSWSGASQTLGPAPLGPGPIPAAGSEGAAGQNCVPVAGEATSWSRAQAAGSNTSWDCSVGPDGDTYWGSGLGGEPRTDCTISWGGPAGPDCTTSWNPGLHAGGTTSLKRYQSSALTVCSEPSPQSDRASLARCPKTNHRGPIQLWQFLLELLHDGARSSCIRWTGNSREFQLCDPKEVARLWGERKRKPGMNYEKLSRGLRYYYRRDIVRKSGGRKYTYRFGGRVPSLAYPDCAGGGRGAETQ
The following applies: protein: recombinant; tags: N-terminal GST; dsDNA, one strand shown. A digest of the protocol:
as §1

The target in another test is T11, ELF3 (Homo sapiens, UniProt P78545 1-371).
T11 sequence: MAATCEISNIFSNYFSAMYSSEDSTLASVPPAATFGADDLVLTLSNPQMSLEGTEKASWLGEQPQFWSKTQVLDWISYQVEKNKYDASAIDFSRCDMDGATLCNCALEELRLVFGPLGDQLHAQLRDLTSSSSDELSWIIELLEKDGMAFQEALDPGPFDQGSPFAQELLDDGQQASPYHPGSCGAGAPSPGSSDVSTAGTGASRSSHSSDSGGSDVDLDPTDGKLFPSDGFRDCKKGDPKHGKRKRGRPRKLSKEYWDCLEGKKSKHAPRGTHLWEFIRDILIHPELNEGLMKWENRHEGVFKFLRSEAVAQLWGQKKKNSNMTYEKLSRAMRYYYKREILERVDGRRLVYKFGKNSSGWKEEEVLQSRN
The following applies: protein: recombinant; tags: N-terminal GST; dsDNA, one strand shown. A digest of the protocol:
as §1

A further test concerns the target ETV1 (Homo sapiens, UniProt P50549 1-477). To be noted: protein: recombinant; tags: N-terminal GST; dsDNA, one strand shown. The gist of the method: as §1

Sequence of HSF1 (Q00613 whole entry): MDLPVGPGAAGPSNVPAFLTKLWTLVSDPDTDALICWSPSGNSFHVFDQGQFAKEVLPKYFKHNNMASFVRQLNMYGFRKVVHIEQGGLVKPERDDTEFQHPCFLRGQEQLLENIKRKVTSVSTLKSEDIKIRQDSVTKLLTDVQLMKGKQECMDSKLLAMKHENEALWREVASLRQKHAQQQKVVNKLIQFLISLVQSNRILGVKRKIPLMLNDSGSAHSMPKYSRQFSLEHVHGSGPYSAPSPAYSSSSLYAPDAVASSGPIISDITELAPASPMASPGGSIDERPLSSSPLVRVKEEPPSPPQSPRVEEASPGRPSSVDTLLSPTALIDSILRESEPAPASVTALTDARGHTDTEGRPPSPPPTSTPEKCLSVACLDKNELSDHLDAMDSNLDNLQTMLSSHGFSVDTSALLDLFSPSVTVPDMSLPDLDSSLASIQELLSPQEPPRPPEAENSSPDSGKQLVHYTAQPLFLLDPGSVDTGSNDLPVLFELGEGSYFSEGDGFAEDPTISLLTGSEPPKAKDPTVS
Sequence of ELF4 (Q99607 whole entry): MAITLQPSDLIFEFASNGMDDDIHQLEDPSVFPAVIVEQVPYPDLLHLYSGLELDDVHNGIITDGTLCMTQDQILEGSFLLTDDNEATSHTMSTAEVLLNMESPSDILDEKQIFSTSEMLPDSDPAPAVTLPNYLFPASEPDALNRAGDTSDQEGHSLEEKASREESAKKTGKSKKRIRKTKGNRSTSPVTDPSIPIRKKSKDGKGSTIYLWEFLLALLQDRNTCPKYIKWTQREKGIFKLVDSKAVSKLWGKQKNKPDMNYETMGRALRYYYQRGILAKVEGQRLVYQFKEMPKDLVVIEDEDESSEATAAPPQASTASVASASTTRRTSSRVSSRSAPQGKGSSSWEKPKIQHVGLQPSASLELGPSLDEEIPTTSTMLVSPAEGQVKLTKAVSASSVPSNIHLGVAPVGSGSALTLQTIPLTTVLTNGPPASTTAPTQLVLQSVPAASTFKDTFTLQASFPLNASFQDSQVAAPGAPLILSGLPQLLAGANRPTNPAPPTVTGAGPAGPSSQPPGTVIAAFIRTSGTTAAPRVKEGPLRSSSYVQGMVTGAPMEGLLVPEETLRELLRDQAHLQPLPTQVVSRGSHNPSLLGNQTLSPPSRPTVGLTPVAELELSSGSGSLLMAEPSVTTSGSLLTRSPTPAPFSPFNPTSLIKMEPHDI
Sequence of ELF1 (P32519 whole entry): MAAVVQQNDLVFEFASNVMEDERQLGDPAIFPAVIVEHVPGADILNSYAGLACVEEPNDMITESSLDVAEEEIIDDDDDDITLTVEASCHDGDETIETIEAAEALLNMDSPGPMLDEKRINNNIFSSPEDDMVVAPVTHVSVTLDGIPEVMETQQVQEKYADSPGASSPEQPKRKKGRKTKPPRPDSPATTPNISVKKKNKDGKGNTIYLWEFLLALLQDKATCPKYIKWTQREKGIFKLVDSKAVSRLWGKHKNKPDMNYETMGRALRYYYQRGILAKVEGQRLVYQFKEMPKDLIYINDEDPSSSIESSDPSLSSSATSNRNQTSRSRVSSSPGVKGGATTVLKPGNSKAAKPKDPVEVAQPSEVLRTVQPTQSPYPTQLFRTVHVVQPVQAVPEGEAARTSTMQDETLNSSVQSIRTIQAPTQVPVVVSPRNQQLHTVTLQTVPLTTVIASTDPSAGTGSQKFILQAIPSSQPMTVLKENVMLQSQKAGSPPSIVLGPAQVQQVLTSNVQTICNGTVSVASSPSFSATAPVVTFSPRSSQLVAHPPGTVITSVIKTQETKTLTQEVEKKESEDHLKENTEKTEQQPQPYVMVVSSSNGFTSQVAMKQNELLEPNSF
Sequence of ETV5 (P41161 whole entry): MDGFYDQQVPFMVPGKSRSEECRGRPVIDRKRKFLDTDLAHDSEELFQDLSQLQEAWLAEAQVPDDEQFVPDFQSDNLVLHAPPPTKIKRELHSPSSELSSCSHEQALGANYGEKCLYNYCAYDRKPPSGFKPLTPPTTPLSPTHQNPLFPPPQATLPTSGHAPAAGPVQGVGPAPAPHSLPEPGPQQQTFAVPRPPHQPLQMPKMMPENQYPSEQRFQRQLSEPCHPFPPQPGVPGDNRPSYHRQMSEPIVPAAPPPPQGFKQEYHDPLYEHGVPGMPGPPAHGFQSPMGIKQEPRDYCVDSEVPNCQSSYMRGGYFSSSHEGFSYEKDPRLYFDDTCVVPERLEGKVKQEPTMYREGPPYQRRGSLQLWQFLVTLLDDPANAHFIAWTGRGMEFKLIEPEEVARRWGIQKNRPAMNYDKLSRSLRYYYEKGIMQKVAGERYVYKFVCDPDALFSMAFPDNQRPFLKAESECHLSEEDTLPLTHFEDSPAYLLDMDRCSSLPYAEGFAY
Sequence of SPIB (Q01892 whole entry): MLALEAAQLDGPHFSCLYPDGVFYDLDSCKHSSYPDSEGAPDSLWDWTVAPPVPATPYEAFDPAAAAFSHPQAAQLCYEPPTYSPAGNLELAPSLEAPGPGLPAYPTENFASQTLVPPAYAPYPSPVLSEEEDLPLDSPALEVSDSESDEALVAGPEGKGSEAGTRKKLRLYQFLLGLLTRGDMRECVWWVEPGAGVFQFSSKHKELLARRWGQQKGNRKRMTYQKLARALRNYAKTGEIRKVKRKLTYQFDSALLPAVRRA
Sequence of ETV1 (P50549 whole entry): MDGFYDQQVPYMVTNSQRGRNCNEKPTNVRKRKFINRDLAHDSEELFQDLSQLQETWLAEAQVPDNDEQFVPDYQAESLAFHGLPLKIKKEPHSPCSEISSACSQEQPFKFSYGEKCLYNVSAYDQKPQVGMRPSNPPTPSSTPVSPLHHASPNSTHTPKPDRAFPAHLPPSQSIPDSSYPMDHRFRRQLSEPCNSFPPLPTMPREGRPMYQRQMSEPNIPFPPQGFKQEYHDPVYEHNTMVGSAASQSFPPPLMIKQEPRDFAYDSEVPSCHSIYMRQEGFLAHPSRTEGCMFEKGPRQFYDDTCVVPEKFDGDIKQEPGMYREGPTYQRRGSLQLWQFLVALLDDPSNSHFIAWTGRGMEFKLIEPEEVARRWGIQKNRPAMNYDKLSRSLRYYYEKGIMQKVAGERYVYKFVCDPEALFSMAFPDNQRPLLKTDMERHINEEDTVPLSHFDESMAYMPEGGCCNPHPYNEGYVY

For the sequence CCCTCA, the binding signal was 1.28 fold enrichment (6-mer frequency, TF over GST control) in the test with FLI1; 1.11 fold enrichment (6-mer frequency, TF over GST control) with ELK1; 1.18 fold enrichment (6-mer frequency, TF over GST control) with GABPA; 1.16 fold enrichment (6-mer frequency, TF over GST control) with ERG; 1.19 fold enrichment (6-mer frequency, TF over GST control) in the test with ELF1; 1.1 fold enrichment (6-mer frequency, TF over GST control) with EHF. Further, the binding signal with SPI1 was 1.12 fold enrichment (6-mer frequency, TF over GST control); with SPIB it was 1.25 fold enrichment (6-mer frequency, TF over GST control); in the test with ELK3 it was 1.19 fold enrichment (6-mer frequency, TF over GST control); with FEV, 1.24 fold enrichment (6-mer frequency, TF over GST control); with ETV5, 1.18 fold enrichment (6-mer frequency, TF over GST control); with HSF1 it was 1.03 fold enrichment (6-mer frequency, TF over GST control). Also, the binding signal with SPIC is 1.06 fold enrichment (6-mer frequency, TF over GST control); with ELF4 it was 1.28 fold enrichment (6-mer frequency, TF over GST control); in the test with ELK4, 1.11 fold enrichment (6-mer frequency, TF over GST control); with ETV2 it was 1.29 fold enrichment (6-mer frequency, TF over GST control); with ELF3 it was 1.17 fold enrichment (6-mer frequency, TF over GST control); with ETV1 it was 1.19 fold enrichment (6-mer frequency, TF over GST control).
